# Calls of active or inactive are those of the source. The calls were made as follows: active = hit-call score of the fitted dose curve at least 0.9, where 1 is the maximum; inactive = score below 0.9.
# Experiment: APR_HepG2_MicrotubuleCSK_24hr: Apredica 24-hour HepG2 Assay for Microtubule CSK Stabilty (AID 2282909)
# Conditions: HepG2 microtubule cytoskeleton imaging, actives raise or lower the signal
# Summary of the method: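 Fixed HepG2 cells were stained for alpha-tubulin and imaged after 24 hr exposure to ten concentrations spanning 0.39–200 uM in 0.5% DMSO. Signal change was fitted in both directions relative to DMSO; taxol was the positive control.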
SMILES,outcome,AC50
CCCCOC(=O)c1ccc(O)cc1,inactive,
CCCCCCCCCCCC[N+](C)(C)C,inactive,
CCCCCCCC[Si](OCC)(OCC)OCC,inactive,
Clc1cc(Cl)c2c(c1)N=C1CCCCCN1C2,inactive,
COCC(C)OCC(C)OCC(C)O (stereo unspecified),inactive,
CCCCOC(=O)CC(CC(=O)OCCCC)(OC(C)=O)C(=O)OCCCC,inactive,
OC12N=C(c3ccccc3)SC1Cc1cc(Cl)ccc12 (stereo unspecified),inactive,
O=C(O)c1ccccc1C(=O)OCc1ccccc1,inactive,
CN1C(=O)CC[C@H]1c1cccnc1,inactive,
Cc1cc2c(cc1C(F)(F)F)N(C(=O)Nc1ccc(Oc3cccnc3C)nc1)CC2,,43.6 µM (active)
Oc1ccccc1,inactive,
Clc1ccccc1C(c1ccccc1)(c1ccccc1)n1ccnc1,,30.7 µM (active)
CCN(CC)C(=O)c1cc(S(=O)(=O)Cc2ccccc2)c(N2CCC(c3ccccc3)CC2)cc1N(CC)CCN(C)C,,11.1 µM (active)
CCN(Cc1cccnc1)C(=O)c1cccc(Cl)c1[C@]1(C)C(=O)N(Cc2ccc(OC)cc2OC)c2ccc(Cl)cc21,inactive,
O=c1[nH]sc2ccccc12,,38.2 µM (active)
CC/C(=C(/CC)c1ccc(O)cc1)c1ccc(O)cc1,inactive,
O=C(O)c1ccccc1-n1cc(C(=O)O)c(=O)c2cc(Nc3c(F)cc(F)cc3Cl)c(Cl)cc21,inactive,
CCCC(=O)OCCC(C)C,inactive,
CC[C@@H]1C[C@H](N(Cc2cc(C(F)(F)F)cc(C(F)(F)F)c2)C(C)=O)c2cc(C(F)(F)F)ccc2N1C(=O)OC(C)C,inactive,

SMILES,outcome,AC50
C[C@]12CC[C@@H]3c4ccc(O)cc4CC[C@H]3[C@@H]1CC[C@H]2O,,100 µM (active)
CC(C)(C)c1csc(-c2cc3cc(OCc4ccccc4CC(=O)O)ccc3o2)n1,inactive,
Cc1oc2c(NC(=O)c3c(Cl)cccc3Cl)cccc2c1C(C)(C)O,inactive,
O=C(O)Cc1cc(I)c(Oc2ccc(O)c(I)c2)c(I)c1,inactive,
NC(=O)c1nc(-c2cccc(-c3cc(F)ccc3OCC(F)(F)C(F)(F)F)c2)n[nH]1,inactive,
Cc1occc1C(=O)Nc1ccc(C(=O)N2CCC(F)(F)/C(=C\C(=O)N3CCC(N4CCCCC4)CC3)c3ccccc32)cc1,inactive,
NCc1cccc(C2CCN(C(=O)c3ccc(C#Cc4ccccc4F)o3)CC2)c1,,61.3 µM (active)
c1ccc2ccccc2c1,inactive,
CCCCCCCCCCCCO,inactive,
C[C@]12CC[C@@H]3c4ccc(O)cc4CC[C@H]3[C@@H]1CCC2=O,inactive,
Cc1cn([C@H]2C[C@H](N=[N+]=[N-])[C@@H](CO)O2)c(=O)[nH]c1=O,inactive,
Cc1cccc2ccccc12,inactive,
CC1=CC(=O)/C(=C(/C)O)C(=O)O1,inactive,
CN(C[C@@H](CC[N+]12CCC(C3CCCCC3)(CC1)CC2)c1ccc(Cl)c(Cl)c1)C(=O)c1cc(C(F)(F)F)cc(C(F)(F)F)c1,,34.3 µM (active)
CCCOC(=O)c1cc(O)c(O)c(O)c1,inactive,
CCCCCCCCOC(=O)c1cc(O)c(O)c(O)c1,,171 µM (active)
CN(C)c1ccc(C(=C2C=CC(=[N+](C)C)C=C2)c2ccc(N(C)C)cc2)cc1,,22 µM (active)
Cc1ccc2oc(CN(Cc3ccccc3)C(=O)Nc3c(F)cc(F)cc3F)c(-c3ccc(Cl)cc3)c2c1,inactive,
O=CCCCC=O,inactive,

# Experiment: APR_HepG2_MitoticArrest_24hr: Apredica 24-hour HepG2 Assay for Mitotic Arrest (AID 2282910)
# Conditions: high-content imaging, actives raise or lower the signal
# Summary of the method: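 HepG2, 24 hr dosing, 0.39–200 uM, 0.5% DMSO final. Formaldehyde-fixed, Triton-permeabilised, anti-phospho-histone H3 plus Hoechst. ArrayScan imaging at 20x; bidirectional fit vs DMSO baseline.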
SMILES,outcome,AC50
CCCCOC(=O)c1ccc(O)cc1,inactive,
CCCCCCCCCCCC[N+](C)(C)C,,50.2 µM (active)
CCCCCCCC[Si](OCC)(OCC)OCC,inactive,
Clc1cc(Cl)c2c(c1)N=C1CCCCCN1C2,inactive,
COCC(C)OCC(C)OCC(C)O (stereo unspecified),inactive,
CCCCOC(=O)CC(CC(=O)OCCCC)(OC(C)=O)C(=O)OCCCC,inactive,
OC12N=C(c3ccccc3)SC1Cc1cc(Cl)ccc12 (stereo unspecified),inactive,
O=C(O)c1ccccc1C(=O)OCc1ccccc1,inactive,
CN1C(=O)CC[C@H]1c1cccnc1,inactive,
Cc1cc2c(cc1C(F)(F)F)N(C(=O)Nc1ccc(Oc3cccnc3C)nc1)CC2,,56.2 µM (active)
Oc1ccccc1,inactive,
Clc1ccccc1C(c1ccccc1)(c1ccccc1)n1ccnc1,,31.6 µM (active)
CCN(CC)C(=O)c1cc(S(=O)(=O)Cc2ccccc2)c(N2CCC(c3ccccc3)CC2)cc1N(CC)CCN(C)C,,1.59 µM (active)
CCN(Cc1cccnc1)C(=O)c1cccc(Cl)c1[C@]1(C)C(=O)N(Cc2ccc(OC)cc2OC)c2ccc(Cl)cc21,inactive,
O=c1[nH]sc2ccccc12,,13.5 µM (active)
CC/C(=C(/CC)c1ccc(O)cc1)c1ccc(O)cc1,,50 µM (active)
O=C(O)c1ccccc1-n1cc(C(=O)O)c(=O)c2cc(Nc3c(F)cc(F)cc3Cl)c(Cl)cc21,inactive,
CCCC(=O)OCCC(C)C,inactive,
CC[C@@H]1C[C@H](N(Cc2cc(C(F)(F)F)cc(C(F)(F)F)c2)C(C)=O)c2cc(C(F)(F)F)ccc2N1C(=O)OC(C)C,inactive,

SMILES,outcome,AC50
C[C@]12CC[C@@H]3c4ccc(O)cc4CC[C@H]3[C@@H]1CC[C@H]2O,,97.1 µM (active)
CC(C)(C)c1csc(-c2cc3cc(OCc4ccccc4CC(=O)O)ccc3o2)n1,inactive,
Cc1oc2c(NC(=O)c3c(Cl)cccc3Cl)cccc2c1C(C)(C)O,inactive,
O=C(O)Cc1cc(I)c(Oc2ccc(O)c(I)c2)c(I)c1,inactive,
NC(=O)c1nc(-c2cccc(-c3cc(F)ccc3OCC(F)(F)C(F)(F)F)c2)n[nH]1,,101 µM (active)
Cc1occc1C(=O)Nc1ccc(C(=O)N2CCC(F)(F)/C(=C\C(=O)N3CCC(N4CCCCC4)CC3)c3ccccc32)cc1,inactive,
NCc1cccc(C2CCN(C(=O)c3ccc(C#Cc4ccccc4F)o3)CC2)c1,,18.6 µM (active)
c1ccc2ccccc2c1,inactive,
CCCCCCCCCCCCO,inactive,
C[C@]12CC[C@@H]3c4ccc(O)cc4CC[C@H]3[C@@H]1CCC2=O,inactive,
Cc1cn([C@H]2C[C@H](N=[N+]=[N-])[C@@H](CO)O2)c(=O)[nH]c1=O,inactive,
Cc1cccc2ccccc12,inactive,
CC1=CC(=O)/C(=C(/C)O)C(=O)O1,inactive,
CN(C[C@@H](CC[N+]12CCC(C3CCCCC3)(CC1)CC2)c1ccc(Cl)c(Cl)c1)C(=O)c1cc(C(F)(F)F)cc(C(F)(F)F)c1,,33.4 µM (active)
CCCOC(=O)c1cc(O)c(O)c(O)c1,inactive,
CCCCCCCCOC(=O)c1cc(O)c(O)c(O)c1,,50.8 µM (active)
CN(C)c1ccc(C(=C2C=CC(=[N+](C)C)C=C2)c2ccc(N(C)C)cc2)cc1,,4.66 µM (active)
Cc1ccc2oc(CN(Cc3ccccc3)C(=O)Nc3c(F)cc(F)cc3F)c(-c3ccc(Cl)cc3)c2c1,inactive,
O=CCCCC=O,inactive,

# — PubChem BioAssay (EPA / NIEHS)
